Results reported in the supplement of paper PMC7366291.
Counter-ions that a name gives are not always drawn. ± gives the standard deviation or the standard deviation of the averaged measurements.

Tests used:
Conditions in all cases: 25 µM; exposure: 24-48 hpf
[1] = tested on: Danio rerio Tg(wt1b:EGFP) embryo, pronephros; assay: glomerular separation, fold change vs DMSO control; higher = glomeruli further apart (abnormal)
Outline: (§1)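 In HEPES-buffered E3 with 0.003% PTU and 0.5% DMSO, dechorionated Tg(wt1b:EGFP) zebrafish embryos were exposed to 25 μM compound from 24 to 48 hpf at 28.5°C. Pronephroi were then imaged dorsally at 470 nm in 10 z-slices, in 96-well plates filled with agarose. On maximum projections, a Fiji macro turned 16 manually placed reference points into distances and angles, and values more than 2 SD from the feature mean were excluded. Features are fold changes relative to the mean of DMSO-treated embryos from the same day.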

[2] = tested on: Danio rerio Tg(wt1b:EGFP) embryo, pronephros; assay: glomerular width (mean of left and right), fold change vs DMSO control; higher = wider glomerulus
Outline: as §1

[3] = tested on: Danio rerio Tg(wt1b:EGFP) embryo, pronephros; assay: fraction of imaged embryos annotated as normal kidney; higher = less nephrotoxic; extreme values may be limits of the assay
Outline: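 The read-out is the proportion of embryos in each treatment manually annotated as normal-kidney. Exposure ran from 24 to 48 hpf at 28.5°C in 12-well plates, using dechorionated Tg(wt1b:EGFP) zebrafish embryos in 5 mM HEPES-buffered E3 with 0.003% PTU, 0.5% DMSO and 25 μM compound. For imaging, larvae were anaesthetised with tricaine, positioned dorsally in agarose-filled 96-well plates and captured by widefield fluorescence (470 nm, 10 z-slices), with scoring done on maximum projections.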

[4] = tested on: Danio rerio Tg(wt1b:EGFP) embryo, pronephros; assay: pronephric angle neck segment to proximal convoluted tubule (mean of left and right), fold change vs DMSO control; higher = larger pronephric angle
Outline: as §1

SMILES	glomerular separation [1]	glomerular width [2]	fraction of imaged embryos annotated as normal kidney [3]	pronephric angle neck segment [4]
CN(C)CCC[C@@]1(c2ccc(F)cc2)OCc2cc(C#N)ccc21 [Escitalopram oxalate]	1.13 ± 0.38	0.9778 ± 0.0032	0.833	0.941 ± 0.024
CC(C)(Oc1ccc(Cl)cc1)C(=O)O [Clofibric acid]	1.17 ± 0.56	0.927 ± 0.036	0.667	1.001 ± 0.0094
COc1ccc(CN(CCN(C)C)c2ccccn2)cc1 [Pyrilamine maleate]	1.29 ± 0.44	1.03 ± 0.018	0.667	1.03 ± 0.033
CC(=O)Nc1c(I)c(C(=O)N[C@H]2C(O)O[C@H](CO)[C@@H](O)[C@@H]2O)c(I)c(N(C)C(C)=O)c1I (stereo not given in full) [Metrizamide]	0.874 ± 0.3	1.11 ± 0.1	0.833	0.988 ± 0.025
O=C(c1ccc(OCCN2CCCCC2)cc1)c1c(-c2ccc(O)cc2)sc2cc(O)ccc12 [Raloxifene hydrochloride]	0.793 ± 0.18	0.98 ± 0.059	0.917	1.01 ± 0.025
CNC[C@H](O)[C@@H](O)[C@H](O)[C@H](O)CO [Meglumine]	0.734 ± 0.11	1.03 ± 0.061	0.909	1.006 ± 0.0029
COc1ccccc1N1CCN(CCCCNC(=O)c2ccc3ccccc3c2)CC1	0.691 ± 0.17	1.02 ± 0.049	0.917	0.969 ± 0.018
OCCN1CCN(CCCN2c3ccccc3Sc3ccc(Cl)cc32)CC1 [Perphenazine]	0.838 ± 0.23	1.07 ± 0.063	0.917	1.03 ± 0.012
C[N+]1(CCCCC[N+]2(C)CCCC2)CCCC1 [Pentolinium bitartrate]	1.28 ± 0.5	1.0393 ± 0.0007	0.75	1.05 ± 0.052
CCC1NC(=O)c2cc(S(N)(=O)=O)c(Cl)cc2N1 (stereo not given) [Quinethazone]	0.951 ± 0.37	1.05 ± 0.063	0.909	1.04 ± 0.027
NS(=O)(=O)c1cc(C2(O)NC(=O)c3ccccc32)ccc1Cl (stereo not given) [Chlorthalidone]	1.04 ± 0.23	1.04 ± 0.079	0.75	1.02 ± 0.073
COC(=O)Nc1nc2ccc(SC(C)C)cc2[nH]1 [Methiazole]	3.98 ± 1.2	0.49428 ± 0.00044	0	1.95 ± 0.046
CC[N+](C)(CC)CCC[n+]1c(-c2ccccc2)c2cc(N)ccc2c2ccc(N)cc21 [Propidium iodide]	0.946 ± 0.41	1.16 ± 0.087	0.727	0.959 ± 0.036
O=C(CCCN1CCC(O)(c2ccc(Cl)cc2)CC1)c1ccc(F)cc1 [Haloperidol]	1.19 ± 0.53	0.918 ± 0.086	0.833	0.974 ± 0.046
CC(=O)Oc1cc(C(C)C)c(OCCN(C)C)cc1C [Moxisylyte hydrochoride]	0.853 ± 0.24	1.03 ± 0.0053	0.917	0.977 ± 0.068
CC(C)(C)c1ccc(C(O)CCCN2CCC(C(O)(c3ccccc3)c3ccccc3)CC2)cc1 (stereo not given) [Terfenadine]	0.943 ± 0.3	1.023 ± 0.0083	0.583	1.02 ± 0.039
COc1ccccc1OCC(O)CO (stereo not given) [Guaifenesin]	1.21 ± 0.52	0.929 ± 0.12	0.917	1.07 ± 0.035
COC(c1ccccc1)(c1ccccc1)[C@H](Oc1nc(C)cc(C)n1)C(=O)O [Ambrisentan]	0.883 ± 0.35	0.873 ± 0.017	0.833	1.09 ± 0.018
COc1ccccc1OCC(O)CN1CCN(CC(=O)Nc2c(C)cccc2C)CC1 (stereo not given) [Ranolazine]	0.739 ± 0.33	1.021 ± 0.0091	0.833	1.01 ± 0.029
CN(C)CCc1c[nH]c2ccc(Cn3cncn3)cc12 [Rizatriptan benzoate]	0.941 ± 0.29	1.01 ± 0.025	0.5	1.02 ± 0.07
COc1cc(NS(=O)(=O)c2ccc(N)cc2)ncn1 [Sulfamonomethoxine]	0.898 ± 0.44	0.946 ± 0.055	0.833	0.927 ± 0.096
CC(C)C(=O)OCC(=O)[C@@]12O[C@H](C3CCCCC3)O[C@@H]1C[C@H]1[C@@H]3CCC4=CC(=O)C=C[C@]4(C)[C@H]3[C@@H](O)C[C@@]12C [Ciclesonide]	1.7 ± 0.91	0.937 ± 0.0044	0.333	1.06 ± 0.066
CC(C)(S)C(N)C(=O)O (racemic) [D,L-Penicillamine]	1.31 ± 0.71	1.03 ± 0.015	0.583	0.996 ± 0.025
CN[C@H]1CC[C@@H](c2ccc(Cl)c(Cl)c2)c2ccccc21 [Sertraline]	0.914 ± 0.35	0.973 ± 0.035	0.917	0.969 ± 0.045
CCSc1ccc2c(c1)N(CCCN1CCN(C)CC1)c1ccccc1S2 [Thiethylperazine dimalate]	0.677 ± 0.22	1.054 ± 0.0092	0.833	0.9766 ± 0.0079
O=C(c1ccccc1)c1ccc2n1CCC2C(=O)O (stereo not given) [Ketorolac tromethamine]	1 ± 0.43	1.15 ± 0.013	0.667	1.04 ± 0.025
O=C(NCC1CCCCN1)c1cc(OCC(F)(F)F)ccc1OCC(F)(F)F (stereo not given) [Flecainide acetate]	0.977 ± 0.32	1.03 ± 0.022	0.75	0.961 ± 0.023
CN(C)CCOC(c1ccccc1)c1ccccc1.Cn1c(=O)c2[nH]c(Cl)nc2n(C)c1=O [Dimenhydrinate]	1.31 ± 0.54	1.05 ± 0.054	0.917	1.029 ± 0.0072
NC(=O)c1cccnc1 [Nicotinamide]	1 ± 0.22	1.022 ± 0.0032	0.909	0.985 ± 0.059
CO[C@@H]1[C@@H](O[C@@H]2O[C@H](C)[C@@H](O[C@H]3C[C@@](C)(O)[C@@H](OC(=O)CC(C)C)[C@H](C)O3)[C@H](N(C)C)[C@H]2O)[C@@H](CC=O)C[C@@H](C)[C@@H](O)/C=C/C=C/C[C@@H](C)OC(=O)C[C@H]1OC(C)=O [Josamycin]	1.16 ± 0.39	1.13 ± 0.093	0.909	1.0423 ± 0.00028
